# Results reported in the supplement of paper PMC3334620.
# Over roughly 33,000 sequences, “E-score (-0.5 to 0.5)” has its median near -0.032; the highest 2% begin near 0.36. Many of the other results were omitted from the sample, so the highest values are more common in it than they were.
# Target: T1, Sko1 (UniProt Q02100)
# T1 sequence: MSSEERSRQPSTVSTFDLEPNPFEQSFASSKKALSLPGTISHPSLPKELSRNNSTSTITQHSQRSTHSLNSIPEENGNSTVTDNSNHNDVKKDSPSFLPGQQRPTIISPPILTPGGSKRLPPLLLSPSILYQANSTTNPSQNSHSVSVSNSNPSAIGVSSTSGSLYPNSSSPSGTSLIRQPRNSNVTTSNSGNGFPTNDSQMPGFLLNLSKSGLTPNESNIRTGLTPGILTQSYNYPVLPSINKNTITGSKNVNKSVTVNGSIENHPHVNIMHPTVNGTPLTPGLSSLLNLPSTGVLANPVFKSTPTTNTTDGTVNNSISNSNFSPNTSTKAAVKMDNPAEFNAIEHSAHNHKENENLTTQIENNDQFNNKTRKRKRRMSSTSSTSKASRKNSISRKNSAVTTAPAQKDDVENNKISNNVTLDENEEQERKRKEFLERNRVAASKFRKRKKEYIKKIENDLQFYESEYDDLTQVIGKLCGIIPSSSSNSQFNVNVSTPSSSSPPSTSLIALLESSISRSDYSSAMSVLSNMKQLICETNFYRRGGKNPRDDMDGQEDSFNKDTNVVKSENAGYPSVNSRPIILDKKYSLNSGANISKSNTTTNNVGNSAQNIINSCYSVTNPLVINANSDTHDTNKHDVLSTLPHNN
# Test: PBM E-score (8-mer binding enrichment) (E-score (-0.5 to 0.5)); higher = stronger / more preferred TF binding
# Conditions: protein concentration: 200 nM; construct: GST-full length
# Method in brief: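 E-scores (a modified Wilcoxon-Mann-Whitney statistic) were assigned by the Universal PBM Analysis Suite to every ungapped eight-base word pooled with its reverse complement. The input came from universal all-10-mer Agilent arrays made double-stranded by primer extension and probed with GST-tagged yeast transcription factors at about 100-200 nM. Fluorescent anti-GST detected bound protein, and masliner normalised the scans.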
row,Sequence,PBM E-score
1,GCTACGTA,0.456
2,GGTCACAC,-0.0911
3,AATGTCGT,0.371
4,ACGTGTAC,0.409
5,ACCGTAAA,0.206
6,CCACGTTA,0.289
7,ACACGTTA,0.318
8,ATGACACC,0.26
9,ATCGTATA,0.197
10,ATTCGACA,-0.09
11,AATCCCGA,0.105
12,GCGTCAGA,0.364
13,ATGCGCCA,-0.00554
14,AGGTGTTG,0.0206
15,AGTCCCTG,-0.259
16,CCATTGAG,0.00857
17,AAACCTTG,0.0199
18,ATTTTGGC,0.11
19,AACGCACA,0.161
20,GAACGTCC,0.117
21,AACAGGGT,-0.192
22,CACTGACC,-0.26
23,GTCCGTCA,0.179
24,AAATACGT,0.463

row,Sequence,PBM E-score
1,CGGTGGAA,-0.188
2,ACATACGT,0.459
3,CGTACGGC,0.251
4,CATATCCA,-0.129
5,CTGCCATA,-0.0751
6,ACGCAATC,0.411
7,GGCTTCCA,-0.218
8,AGTATGAT,0.286
9,ATACGCGA,0.281
10,CTAGGGAG,-0.148
11,CCCGGTAA,-0.206
12,TCGCTTAA,-0.0032
13,CGCGTAAA,0.311
14,CTGACGAC,0.342
15,AGGTAGGG,-0.137
16,CTTTCGTA,0.339
17,CCTACGAC,0.0224
18,GGACGTCC,-0.151
19,CGGTTAAC,0.0142
20,TGTAATAA,0.28
21,GTACGACA,0.326
22,AAAGACGG,-0.111
23,ACGTGTTG,0.426
24,ACGTACGT,0.473

row,Sequence,PBM E-score
1,CCAACGTA,0.387
2,GCGTAACA,0.317
3,GTACATCA,0.366
4,CACGTGAC,0.387
5,GGTAACGA,0.0123
6,AGGTGTTC,-0.0318
7,AGTACGAG,0.00509
8,AGTCAGAG,-0.142
9,CAAACCAG,-0.071
10,TAGGCTCA,-0.19
11,GGGGAGTA,-0.124
12,CCGCAACC,-0.2
13,ACGACGCG,0.148
14,ACGCGTAT,0.389
15,AACTTAGC,0.0908
16,GTTCGTTA,0.107
17,TGAGTACA,-0.0184
18,GGTTGCCA,-0.215
19,AATCATAG,0.126
20,CCGTAAGC,-0.0492
21,TCACGTAA,0.472
22,CGTGGTTC,0.0129
23,CCCTAGGC,-0.269
24,ACGTAGCG,0.42

row,Sequence,PBM E-score
1,ACCTGTAT,-0.105
2,GCGGCATA,0.0318
3,GACAATCA,0.00255
4,AATAACGT,0.426
5,CCGTCTGA,-0.224
6,AGTCAACG,0.0691
7,ACGGTTTG,-0.104
8,GGTATACA,0.0243
9,ACGTGAAG,0.326
10,AAGTACCG,-0.032
11,CCGCTGTC,-0.153
12,CCGTAAAG,0.0256
13,AGTCACAG,-0.0124
14,GCCGTACA,-0.148
15,CGCGTGTA,0.227
16,ACCTACGG,-0.217
17,AATTACCA,0.151
18,GCACGTAC,0.34
19,CCGTGTAC,-0.0602
20,GATTGGTA,-0.054
21,AGCGTCAC,0.252
22,AGCTAGTG,-0.00092
23,GGTACGTA,0.454
24,CAACATTC,-0.167

row,Sequence,PBM E-score
1,ACACATAA,0.262
2,GCCGTACC,-0.175
3,TACGTCCA,0.404
4,GTGACGCA,0.457
5,AACATTCC,0.0401
6,CACTTCCA,0.109
7,CGACGACA,0.0871
8,CACGTGGA,0.315
9,GCAATGAA,0.128
10,GCAGTCAC,-0.0169
11,ACGACGCC,0.0289
12,CGTAATTC,0.435
13,GCGTAATA,0.421
14,CACGTCTC,0.134
15,CATGCGTA,0.38
16,GTGCCTCA,-0.118
17,ACCGTACT,0.00383
18,GCCTCAAC,-0.175
19,ATGGCAGG,-0.281
20,GTACGTCA,0.491
21,GAACGTAC,0.254
22,ACGTGTCG,0.385
23,ACCCCATG,-0.0741
24,AGGTTGAC,-0.0293

row,Sequence,PBM E-score
1,AGTTAGCG,0.113
2,ACGTACGC,0.453
3,AGTCATAG,-0.0111
4,AATAACGC,0.106
5,AAATACGC,0.315
6,CCTACGCG,0.117
7,ATTCAAGA,0.0257
8,AGTGACAA,0.0709
9,AGCGAAGC,-0.0755
10,GATGCGTA,0.272
11,CCGAACTC,-0.125
12,AGCGTATA,0.15
13,CCGTGGTA,-0.172
14,CTGGCGTC,0.0837
15,CCCACGTA,0.39
16,AGTATGTA,0.0841
17,TAACGTCA,0.48
18,GGCTCACA,-0.118
19,CAAATTAG,0.104
20,GCGTCAAA,0.274
21,GCGATTAC,0.144
22,AAGACTGT,-0.142
23,ACGTACTC,0.432
24,TCGTATAA,0.221

row,Sequence,PBM E-score
1,CTAATTAC,0.323
2,ACCCACGC,-0.0576
3,ATATTACC,0.251
4,ACGTGCAA,0.35
5,GTAGGGGA,-0.186
6,ATGTATAC,0.247
7,GAGCTAGA,-0.11
8,CCCACGGA,-0.0825
9,CGGTCATA,0.0986
10,AGGCCCCG,-0.372
11,GACGAATA,0.297
12,AACGCAAG,0.0717
13,AGGACGTC,0.363
14,TAACGCAA,0.312
15,CTACGGAA,0.157
16,CTCATAGA,0.00332
17,CAACGTCC,-0.0395
18,GTTACGAA,0.378
19,CACGCAAC,0.379
20,AATTGCGG,-0.172
21,TAATGACA,0.364
